# HT1080NT lethal: kills 2HG-producing HT-1080-NT fibrosarcoma cells; HT-1080-NT fibrosarcoma viability, CellTiter-Glo ATP luminescence, 48 h; Potency, µM (series often up to 46.1 µM), for inactives: top-dose activity, negative = less viability, hits mostly cytotoxic; hit rate 1.6% among 360,000; AID 686970;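 also: NT is the 2HG producing partner of a matched IDH1 knockdown line; 0% = DMSO-treated cells and -100% = media-only wells without cells; nearly all actives have a fitted effect of over 55% in size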
#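 HT-1080-NT; 750 cells/well; 5% FBS RPMI; 48 h compound, 37 degrees C; CellTiter-Glo luminescence; curve fitting and curve-class assignment.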
# KB-V1 cytotox: KB-V1 MDR subline cytotoxicity. KB-V1 MDR cells viability, CellTiter-Glo, 72 h. Potency, µM (highest dose often 46.1 µM), actives largely listed as cytotoxic. hit rate 3.4% among 400,000. AID 1347076; also: nearly all actives have a fitted effect of over 60% in size
#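 KB-V1 cells (P-gp-expressing MDR subline of KB-3-1) in phenol-red-free DMEM with 10% FBS were exposed to library compounds over a concentration series for 72 h at 37 degrees C. Viability read by CellTiter-Glo luminescence; concentration-effect curves fitted after normalization.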
# HT1080 IDH1KD tx: HT-1080 IDH1 knockdown cell toxicity (counter line); Potency, µM (titrated, usually from 46.1 µM), inactives show top-dose activity, negative = toxicity, actives largely listed as cytotoxic; HT-1080 IDH1 knockdown viability, ATP luminescence, 48 h; hit rate 2% among 360,000;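 also: 0% = DMSO wells and -100% = cell-free medium wells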
#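 % activity derives from luminescence (CellTiter-Glo), normalised to DMSO and no-cell wells. HT-1080-IDH1KD cells, 750/well, had 48 h compound exposure at 37 °C.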
# KB-3-1 tox: kills parental KB-3-1 adenocarcinoma cells; Potency, µM (doses to about 46.1 µM), actives largely listed as cytotoxic; KB-3-1 viability, CellTiter-Glo ATP luminescence, 72 h; AID 1347075; hit rate 1.4% among 400,000; also: nearly all actives have a fitted effect of over 60% in size
#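 Luminescent ATP read-out (CellTiter-Glo) measures survival of drug-naive KB-3-1 cells after 72 h compound exposure at 37 °C. Titration series was screened from lowest to highest concentration, with DMSO vehicle plates as background controls.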
# TDP1 cell noCPT: qHTS for Inhibitors of human tyrosyl-DNA phosphodiesterase 1 (TDP1): qHTS in cells in absence of CPT | DT40 Tdp1-/- hTDP1 cells, no CPT, ATP luminescence, 48 h | hit rate 15% among 420,000 | Potency, µM (series often up to 46.2 µM), inactives show top-dose activity change, negative = growth inhibition, hits mostly inhibitors; also: nearly all actives have a fitted effect of over 55% in size
#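 Chicken DT40 Tdp1-/- cells complemented with human TDP1, screened without camptothecin (DMSO vehicle only), 400 cells/well. Compounds pin-transferred, cells incubated at 37 °C for at least 48 hr. Growth read as ATP-dependent luminescence (CellTiter-Glo, 30 min at RT).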
# DT40 TDP1 CPT: growth inhibition of DT40 Tdp1-/-;hTDP1 cells with camptothecin (screen for TDP1 inhibitors) | Potency, µM (series often up to 46.2 µM), without a hit: top-dose activity change, negative = growth inhibition, actives largely listed as inhibitors | hit rate 12% among 420,000 | chicken DT40 Tdp1-/-;hTDP1 cells + 20 nM CPT, ATP luminescence, 48 h | AID 686979; also: nearly all actives have a fitted effect of over 55% in size
#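 Chicken DT40 Tdp1-/- cells stably complemented with human TDP1 were seeded at 400 cells/well in medium containing 20 nM camptothecin, exposed to pin-transferred compounds, and grown at 37 °C for at least 48 hr. Viability was read as ATP luminescence.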
# * = called active by the depositor; i = inactive; ? = inconclusive; . = no result shown; ! = a repeat was not active; [ ] = dose if it differs, or a comment. Sampled rows, rich in hits. Any-hit rate of the full collection: about 19%. Calls follow the shape of the dose curve; as a rule, active = well fitted curve in the direction sought with a large enough effect; inconclusive = small, poorly fitted or top-dose-only effect, or another doubt; inactive = no such curve, though single readings can be large; an effect the other way counts as inactive or inconclusive. Unless noted, % is scaled to controls: 0 for no effect and ±100 for the full control effect; potency is read from the fitted curve at half-maximal effect.
SMILES,HT1080NT lethal,KB-V1 cytotox,HT1080 IDH1KD tx,KB-3-1 tox,TDP1 cell noCPT,DT40 TDP1 CPT
Cc1ccc(-n2cc(C(=O)c3ccccc3O)cn2)cc1,2.4%,i,-8.3%,i,?,-22.2%
O=C(Nc1ccc(N2CCN(c3ccc(F)cc3)CC2)c(C(=O)O)c1)c1cccs1,.,i,.,i,-10.7%,-3.5%
COc1ccc(Oc2ncc3nc(-c4cccc(C#N)c4)c(=O)n(Cc4cccc(OC)c4)c3n2)cc1,.,.,.,.,-93.0%,1.7%
Nc1nc2c(ncn2-c2ccccc2)c(=O)[nH]1,-3.7%,i,-2.0%,i,1.7%,-5.4%
COc1ccc(OC)c(NC(=O)CCn2cccn2)c1,.,i,.,i,-17.9%,0.2%
CCOC(=O)[C@]12CCC=C1N(Cc1ccc(Cl)cc1Cl)C(=O)[C@H](CC(=O)NCc1ccc(OC)c(OC)c1)C2,?,5.17µM*,-28.5%,7.31µM*,?,16.4µM*
O=C1CCCCC(=O)[C@H](O)C[C@H](c2ccccc2)O1,18.5%,i,9.2%,i,-19.7%,3.6%
COc1ccc([N+](=O)[O-])cc1CN1CCN(c2ncc(Cc3ccccc3)cn2)CC1,?,7.31µM*,?,?,18.4µM*,20.6µM*
CC(=O)N1c2ccc(S(=O)(=O)N3CCC(C(=O)N4CC(C)CC(C)C4)CC3)cc2CC1C (configuration not stated),-2.4%,i,-6.9%,i,?,20.6µM*
Cc1cccc(C(=O)Nc2sc3c(c2C(=O)O)CCCC3)c1,?,7.31µM*!,-24.2%,6.51µM*!,?,16.4µM*
COc1ccc(-c2nc3cc(C)ccn3c2NC(=O)c2ccc(F)cc2)cc1,.,i,.,i,?,-6.9%
COc1ccc(CNc2ncnc3ccc(-c4ccc5c(c4)OCO5)cc23)c(OC)c1,.,.,.,.,-15.0%,?
COc1cc(NC(=O)C2CC(c3ccccc3Cl)=NO2)cc(OC)c1OC (configuration not stated),?,?,-3.5%,i,23.1µM*,16.4µM*
C1=Cc2ccccc2/C1=C\c1ccc(/C=C2\C=Cc3ccccc32)cc1,.,i,.,?,-9.1%,-2.2%
CCCNC(=O)C1(C)CCN1C(=O)Cc1ccc(C(C)(C)C)cc1 (configuration not stated),0.6%,i,-1.6%,i,14.6µM*,?
CCOC(=O)c1c(OCC)[nH]c2c1cc(O)c1ccccc12,?,?,?,i,18.4µM*,16.4µM*
Cc1cc(C)nc(SCc2ccc(C(=O)NNC(=O)Nc3cccc(Cl)c3)cc2)n1,?,i,?,?,13µM*,20.6µM*
COc1cc(NC(=O)c2ccc(COc3ccccc3Br)o2)cc(OC)c1OC,-0.3%,7.31µM*,5.2%,i,23.1µM*,?
Cc1ccc2c(c1)C(=O)C(=O)N2CC(=O)OC(C)C,26.6%,?,16.7%,?,5.8µM*,5.17µM*
CCN(CC)CCNC(=O)c1ccc2c(=O)n3nc(Nc4cccc(Cl)c4C)sc3nc2c1,.,?,.,?,2.59µM*,4.61µM*
Cc1ccc(NC(=O)CSc2nnc(COc3ccccc3F)n2N)cc1S(=O)(=O)N1CCOCC1,-0.2%[9.24 µM],i,-2.8%,?,?,?
COc1cc2c(cc1NC(=O)c1ccccc1C)n(C)c(=O)n2C,.,i,.,i,?,?
CC(=O)NCCNC(=O)CCCc1nnc2n(C)c(=O)c3sccc3n12,.,?,.,i,-7.8%,6.3%
Nc1ccc(Oc2ccc(N)c([N+](=O)[O-])c2)cc1[N+](=O)[O-],-4.5%,i,5.9%,i,?,-0.2%
COc1cc(CNCCN2CCOCC2)ccc1OCc1cccc(Cl)c1,?,i,?,i,16.4µM*,?

# Compound activity from PubChem BioAssay.
